Assay results: ChEMBL document CHEMBL3433997, “St. Jude Leishmania screening dataset” (2016)

Tests used:
Type in all cases: functional
[1] = molecular target: Solute carrier family 2, facilitated glucose transporter member 1 (Homo sapiens) (UniProt P11166); assay: ST_JUDE_LEISH: Cytotoxicity at 2uM final concentration against transgenic Leishmania Mexicana promastigotes LmGLUT1 that are glucose transport deficient and complemented with the human glucose transporter GLUT1. Activity is measured by DNA content using SYBR green in vitro
Sequence of Solute carrier family 2, facilitated glucose transporter member 1 (Homo sapiens) (P11166 whole entry): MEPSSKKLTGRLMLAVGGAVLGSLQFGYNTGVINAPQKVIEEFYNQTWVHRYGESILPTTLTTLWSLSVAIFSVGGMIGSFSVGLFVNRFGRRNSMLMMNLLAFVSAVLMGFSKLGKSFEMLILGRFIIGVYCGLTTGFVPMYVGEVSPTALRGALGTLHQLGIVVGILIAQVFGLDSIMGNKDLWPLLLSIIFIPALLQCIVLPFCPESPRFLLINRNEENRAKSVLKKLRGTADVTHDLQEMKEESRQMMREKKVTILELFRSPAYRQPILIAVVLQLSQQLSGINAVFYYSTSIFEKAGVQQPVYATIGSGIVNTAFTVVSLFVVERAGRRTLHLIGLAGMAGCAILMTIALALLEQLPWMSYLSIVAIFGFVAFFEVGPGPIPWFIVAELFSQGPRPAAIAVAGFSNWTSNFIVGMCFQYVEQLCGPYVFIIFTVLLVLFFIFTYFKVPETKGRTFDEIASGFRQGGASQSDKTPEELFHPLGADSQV

[2] = molecular target: Hexose transporter 1 (Plasmodium falciparum) (UniProt O97467); assay: ST_JUDE_LEISH: Cytotoxicity at 2uM final concentration against transgenic Leishmania Mexicana promastigotes LmPfHT that are glucose transport deficient and complemented with the Plasmodium falciparum hexose transporter. Activity is measured by DNA content using SYBR green in vitro
[3] = molecular target: Glucose transporter (Leishmania mexicana) (UniProt O61059); assay: ST_JUDE_LEISH: Cytotoxicity at 2uM final concentration against transgenic Leishmania Mexicana promastigotes LmGT2 that are glucose transport deficient and complemented with the L. Mexicana glucose transporter 2. Activity is measured by DNA content using SYBR green in vitro

SMILES	inhibition [1]	inhibition [2]	inhibition [3]
COc1cc(OC)cc(-c2nnc(Sc3ccc(C#N)c([N+](=O)[O-])c3)n2C)c1	9.51%	6.92%	5.47%
CCOC(=O)C1=C(C)NC2=C(C(=O)C(C(=O)OC)C(C)C2)C1c1cc(Br)c(OCC)c(OC)c1 (stereo unspecified)	8.37%	6.84%	6.67%
Cc1ccc(CON2C(N)=NC(N)=NC2(C)C)c(Cl)c1.Cc1ccc(CON2C(N)=NC(N)=NC2(C)C)cc1Cl	2.94%	4.84%	1%
Cc1nn(CC(O)Cn2c3ccc(Br)cc3c3cc(Br)ccc32)c(C)c1Br (stereo unspecified)	-0.46%	-3.23%	-0.3%
Cc1cccc2nc(-c3ccc(-c4ccc(CNCc5ccc(CN)cc5)cc4)s3)[nH]c12	5.43%	8.51%	0.48%
CCCCCCCN(CCCCCCC)CCNc1cc(C)nc2ccccc12	6.37%	5.18%	4.49%
CCN(CC)CCCC(C)Nc1c(-c2ccc(C)cc2)cnc2ccccc12 (stereo unspecified)	9.89%	7.44%	8.1%
O=C(/C=C/c1ccc(Cl)c(Cl)c1)NCCCCCCN1CCCN(C(=O)Nc2ccc(Cl)c(C(F)(F)F)c2)CC1	-1.95%	0.9%	-1.22%
Oc1ccc(Cl)cc1CN1CCC2(CCCN(CC3CCC3)C2)C1 (stereo unspecified)	-3%	-0.63%	1.23%
O=C(/C=C/c1ccc(Cl)cc1Cl)NCCCCCN1CCC(c2c[nH]c3ccccc23)CC1	-2.21%	0.6%	1.57%
O=C(CC1NC(=O)c2ccccc21)Nc1ccc(-c2ccc(-c3nc4cc(C(F)(F)F)ccc4[nH]3)cc2)cc1 (stereo unspecified)	4.68%	3.05%	5.45%
COc1ccc2nccc([C@@H](O)CN3CCC(NCCNc4cccc(F)c4)CC3)c2c1	6.07%	11.1%	0.95%
